Experimental findings from PubChem BioAssay AID1347426 (Functional Genomics Laboratory (NCATS/FGL), 2020) are described below.

The campaign covered roughly 31,000 sequences. About 1,400 (4.5%) were called active.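 How the source made its calls: active means median seed-adjusted z-score above 1 or below -1; inactive means the rest.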 The sample as a whole holds a higher share of actives than the screen did.

A short description of this test: Novel Modifiers of Survival Motor Neuron (SMN) Protein: Gene Identification via Genome-wide siRNA Screen. As to conditions: HEK293T SMN2-luciferase reporter, siRNA knockdown, 72 h; actives lie on both sides. From the text:
Spinal muscular atrophy (SMA) is the most common neuromuscular autosomal recessive disorder and one of the leading genetic causes of infant death. SMA results from mutations inducing loss of function or deletion in the survival of motor neuron-1 gene (SMN1), leading to deficiency of the survival motor neuron (SMN) protein. Although a second nearly identical gene, SMN2, is retained in humans, its expression primarily produces an aberrantly spliced isoform that is largely unstable and quickly degraded. We performed a genome-wide RNAi screen using a cell-based reporter assay to identify genes and pathways that modulate SMN protein stability. The screen identified over 200 genes that led to the greatest increase or decrease in luciferase expression.
Using HEK293T cells stably expressing a luciferase reporter that combines the promoter and splicing based cassettes in tandem with the major portion of the native SMN2 cDNA with luciferase, we performed a genome-wide RNAi screen to identify modulators of SMN protein levels. Luciferase is expressed when full-length SMN protein is generated with luminescence signal proportional to SMN protein levels. Our luciferase-based reporter assay was used to screen Ambion Silencer Select Human Druggable Genome siRNA library (10418 genes, 3 unique siRNAs per gene) using lipid-based reverse transfection.
Briefly, 1 pmol of each siRNA was spotted to a well of a 384-well plate (Corning, Corning, NY) and 20 microL of serum-free DMEM containing […] of Lipofectamine RNAiMax (Life Technologies, Carlsbad, CA) was then added to each well. Transfected cells were maintained at 37 degrees C in 5% CO2 for 72 hours, 20 microL of ONE-Glo Reagent (Promega) was added to wells for luciferase quantification. Raw luminescence reads were normalized to Ambion(R) Silencer(R) Negative Control #2 siRNA, then log10 transformed. A robust statistical measure of median absolute deviation (MAD) to standardize siRNA activities from each screen. Common Seed Analysis was used to help prioritize clean hits as opposed to those appearing to arise from seed based off-target effects. Candidate modulators were defined as the genes having a MAD score greater than 1.0 or less than -1.0.
In general terms: In a reporter assay the amount or activity of a reporter protein is the signal.
For GACUAUCUUUUUAGGCAAATT against BRIP1, the median seed-adjusted z-score is 0.312 (inactive). As for GCUUCGUGCUAGAUAAAGATT against NOP14, the median seed-adjusted z-score is -0.344 (inactive). Under CCCAGUUUCUAGUCUGCUATT against SHKBP1 stands 0.345 (inactive); under AGAUAACUGGAAAAUGUCUTT against SLC22A18AS, 0.0382 (inactive). In the case of GGACGAUCACUGUUGUGCATT against RBM22 it was 0.0259 (inactive); in that of GACCAAGCGCAAAACCAAATT against HOMEZ, -0.0614 (inactive); in that of GGGAGGAUUUGAUCGGACATT against SPEN, -1.69 (active). Under CGGAAAGUACUUAAACGGATT against PIAS4 stands 0.265 (inactive); under GCUGGGCCGAGUACCUUAATT against PDX1, 0 (inactive); under GGACGACUGCAGCAAGUUUTT against ATP2A3, -0.28 (inactive). For the sequence GCAAUUGAAUAUUGGAGUUTT against MED17, the median seed-adjusted z-score is -2.06 (active).

Turning to CCUGGAGCAUCGUAACAUUTT against F11, the median seed-adjusted z-score is -0.0319 (inactive).

On to GGAAUGUGCUGGUCGGAGATT against TIE1, for which the median seed-adjusted z-score is 0.0629 (inactive). Under UGCGCAACCUUAAGAACAATT against PRAF2 stands -0.326 (inactive).

On to GCACCAACCUGACCUGUCATT against CD33, for which the median seed-adjusted z-score was -0.355 (inactive). Under GAGAGAUAUUGAUCGACUUTT against ARG2 stands -0.796 (inactive); under GGGUGAAGUCUCUCAAGAATT against LLGL1, -1.13 (active); under GCAUUUGCCCAGUUCAUGATT against RBM28, 0.649 (inactive). In the case of GCCUGGUUAUAUAACCGGATT against EP300 it was -0.2 (inactive). In the case of GAGCAGUACAGAACAGGAATT against HAAO it was 0.214 (inactive).

Take CUAUAAGUCUAGUAGCAAATT against WNK2: the median seed-adjusted z-score was 0.212 (inactive).

On to GGCUUGAUGCUGGUACUUUTT against HACL1, for which the median seed-adjusted z-score is -0.0664 (inactive). On to GGUUAAAGGUUAUGGUCCATT against PROSC, for which the median seed-adjusted z-score is 0.173 (inactive). Under GGCCUACAGCUGGAAGGAATT against CHRM1 stands 1.1 (active); under GGAUGGCCAUUGAAGGGAUTT against ECHDC2, -0.0827 (inactive); under GGUUGUCAUUAACAACAGUTT against DLST, 1.16 (active). In the case of GGCUGAAUUAUGACCGGAATT against PPFIA4 it was 0.0399 (inactive); in that of CUGAUAAAGUGGGUCAACATT against TNFRSF10B, 0.064 (inactive); in that of CAUGUAAACUUGCUGUUUUTT against CKS1B, 0.00314 (inactive). In the case of GAUCCAUAGUACACGAAUATT against ADAM7 it was -0.0638 (inactive); in that of GCAUCUACAUGACCAACCUTT against GPR35, -1.46 (active).

With CCCUCGACAGAGUCAGUUUTT against NPC1, the median seed-adjusted z-score was -0.195 (inactive). For GAGUCUUUAUUGGUAAAGATT against GLRX, the median seed-adjusted z-score was -0.0561 (inactive).

Turning to CCUUCAUUAAUGAGUCAUATT against ZNF426, the median seed-adjusted z-score is 0.2 (inactive).

For the sequence CACCUCCGAUAAGCCCUAUTT against ZIC2, the median seed-adjusted z-score was -0.162 (inactive). In the case of GCAACUUCGUGAGAUUACATT against COLEC12 it was -1.04 (active); in that of GAAUGAAAUCAGAGUAUAATT against RNF125, 0.204 (inactive); in that of GACCCUCGAUUACUAUUCATT against OMA1, 0 (inactive). With CGCACAGUGCCUAACCCUATT against RAB26, the median seed-adjusted z-score was 0.171 (inactive).

In the case of CCUUCAAUCACCGACCUUATT against SYNJ2, the median seed-adjusted z-score was 0.0202 (inactive).

As for GAGAGAUCAUUGCAAAGCATT against HNRNPM, the median seed-adjusted z-score was 0.499 (inactive). Under AAAUCCCUUUGACACCUUUTT against DNAJB1 stands 0.466 (inactive). In the case of CGGCCUUCAUCGCAGUACATT against SLC7A5 it was 0.00397 (inactive).

Regarding GCAUCAUUGAAGGACUAGATT against HEY1, the median seed-adjusted z-score is -0.023 (inactive).

As for CCAGGUCCCUAAUCAUGGATT against NOXA1, the median seed-adjusted z-score was -0.441 (inactive). Under CUACCUCUCUUGUUUGGAATT against TRIP13 stands 1 (active); under GGAAGAAACGGAGACUCAATT against DPF1, 0.144 (inactive). Take CCCUAGAGUAUUACACGGATT against DGKD: the median seed-adjusted z-score was 0.35 (inactive).

With GUUUCGGACCUAUCUCUGATT against RBM3, the median seed-adjusted z-score was 0.0539 (inactive). Under GGAUGAUGUGAACUACAAATT against PTDSS1 stands -0.76 (inactive).

For UUACUUUCCUAGUAAGCAATT against GNA12, the median seed-adjusted z-score is 0.598 (inactive). In the case of CAGAGGUUGUGACACGAAATT against PAK1 it was -0.168 (inactive). Under GGACACAUCUCGGACAGCATT against KLK9 stands -0.476 (inactive); under GCUGGGUAGUUUGACUGAATT against TRIM61, 0.0116 (inactive); under AGGGAGCAAAUGAACCUGATT against VIP, 1.52 (active). In the case of GGCCUAUGCUAAUCAUUCUTT against FANCA it was 0.418 (inactive); in that of GGAUGGAACUUUACCCUCATT against MKL2, -0.863 (inactive). GCAAUGAACACCAUCCGAATT against KEAP1: the median seed-adjusted z-score was 0.207 (inactive). Turning to GCCUGACCCGUGAGACAAATT against THY1, the median seed-adjusted z-score was -1.1 (active).

For GCUUUACAACAAUCACAUATT against AMIGO2, the median seed-adjusted z-score was -0.258 (inactive). Under GGCACGUCCUGUUACACCATT against LMO4 stands -0.067 (inactive); under GGAAGUAUCAGAUCUUGAATT against CYFIP2, -0.322 (inactive). As for CGAACGAUUUCCCAAGUUATT against NXF1, the median seed-adjusted z-score is -4.46 (active).

As for GGAGAUAGAACCUUCCAGATT against HLA-B, the median seed-adjusted z-score is -0.355 (inactive). In the case of GGCUGUACAUCUGGACCAATT against NFKBIE it was -0.452 (inactive); in that of UGAGAUCGCUGUCAUGUUATT against PSMD10, 0.265 (inactive); in that of AGAGCAUCCUAAACGACCATT against SMUG1, -1.38 (active). Consider GAAUGUCAUCCGUAUUUCATT against AKR1C3, for which the median seed-adjusted z-score is -0.00538 (inactive). As for GCCUCCACGGAAGAUGUAATT against ZNF746, the median seed-adjusted z-score is 0.1 (inactive).
